Measurements from ChEMBL document CHEMBL5724796, “Tm Shift (DSF) assay results for EUbOPEN Chemogenomics Library” (2024).

Columns and labels:
Details in all cases: Compound concentration 20.0 uM
[1] = target: Tyrosine-protein kinase ABL1 (Homo sapiens) (UniProt P00519)
[2] = target: Bromodomain-containing protein 4 (Homo sapiens) (UniProt O60885)
[3] = target: Cyclin-dependent kinase 2 (Homo sapiens) (UniProt P24941)
[4] = target: Casein kinase I isoform delta (Homo sapiens) (UniProt P48730)
[5] = target: Glycogen synthase kinase-3 beta (Homo sapiens) (UniProt P49841)
Chain of Glycogen synthase kinase-3 beta (Homo sapiens) (P49841 whole entry, looked up): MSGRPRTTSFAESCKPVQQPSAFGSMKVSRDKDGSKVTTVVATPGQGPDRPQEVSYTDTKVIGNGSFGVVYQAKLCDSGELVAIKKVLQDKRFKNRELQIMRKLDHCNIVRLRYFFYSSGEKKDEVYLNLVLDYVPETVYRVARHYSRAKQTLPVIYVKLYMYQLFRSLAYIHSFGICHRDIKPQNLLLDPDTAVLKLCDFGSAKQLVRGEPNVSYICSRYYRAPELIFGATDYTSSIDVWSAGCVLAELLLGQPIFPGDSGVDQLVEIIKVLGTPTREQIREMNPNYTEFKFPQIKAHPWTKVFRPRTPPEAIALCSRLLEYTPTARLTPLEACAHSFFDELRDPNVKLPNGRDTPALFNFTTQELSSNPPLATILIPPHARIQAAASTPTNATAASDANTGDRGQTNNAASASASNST

[6] = target: Mitogen-activated protein kinase 1 (Homo sapiens) (UniProt P28482)
Chain of Mitogen-activated protein kinase 1 (Homo sapiens) (P28482 whole entry): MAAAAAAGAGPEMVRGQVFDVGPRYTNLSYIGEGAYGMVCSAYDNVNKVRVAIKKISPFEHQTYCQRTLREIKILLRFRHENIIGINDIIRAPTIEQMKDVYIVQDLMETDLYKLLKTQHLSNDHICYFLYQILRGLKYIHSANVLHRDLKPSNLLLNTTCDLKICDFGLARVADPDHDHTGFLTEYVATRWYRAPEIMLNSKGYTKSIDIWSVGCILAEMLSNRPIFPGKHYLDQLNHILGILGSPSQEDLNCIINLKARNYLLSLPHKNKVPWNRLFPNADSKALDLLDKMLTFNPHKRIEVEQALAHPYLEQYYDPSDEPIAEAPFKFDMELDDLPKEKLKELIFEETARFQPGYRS

[7] = target: T1, Aurora kinase A (Homo sapiens) (UniProt O14965)
T1 sequence (whole entry): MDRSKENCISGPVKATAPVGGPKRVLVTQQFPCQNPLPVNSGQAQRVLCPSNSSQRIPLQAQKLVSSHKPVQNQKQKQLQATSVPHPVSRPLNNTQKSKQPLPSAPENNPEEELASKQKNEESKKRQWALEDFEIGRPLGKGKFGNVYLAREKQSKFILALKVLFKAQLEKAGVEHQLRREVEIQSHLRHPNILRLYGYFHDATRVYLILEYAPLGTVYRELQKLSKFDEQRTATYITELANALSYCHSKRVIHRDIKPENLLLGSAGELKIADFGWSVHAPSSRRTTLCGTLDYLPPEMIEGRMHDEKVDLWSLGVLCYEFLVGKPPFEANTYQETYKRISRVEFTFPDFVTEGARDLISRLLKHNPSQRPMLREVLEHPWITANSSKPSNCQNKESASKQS

[8] = target: T2, Transcription intermediary factor 1-alpha (Homo sapiens) (UniProt O15164)
T2 sequence (whole entry): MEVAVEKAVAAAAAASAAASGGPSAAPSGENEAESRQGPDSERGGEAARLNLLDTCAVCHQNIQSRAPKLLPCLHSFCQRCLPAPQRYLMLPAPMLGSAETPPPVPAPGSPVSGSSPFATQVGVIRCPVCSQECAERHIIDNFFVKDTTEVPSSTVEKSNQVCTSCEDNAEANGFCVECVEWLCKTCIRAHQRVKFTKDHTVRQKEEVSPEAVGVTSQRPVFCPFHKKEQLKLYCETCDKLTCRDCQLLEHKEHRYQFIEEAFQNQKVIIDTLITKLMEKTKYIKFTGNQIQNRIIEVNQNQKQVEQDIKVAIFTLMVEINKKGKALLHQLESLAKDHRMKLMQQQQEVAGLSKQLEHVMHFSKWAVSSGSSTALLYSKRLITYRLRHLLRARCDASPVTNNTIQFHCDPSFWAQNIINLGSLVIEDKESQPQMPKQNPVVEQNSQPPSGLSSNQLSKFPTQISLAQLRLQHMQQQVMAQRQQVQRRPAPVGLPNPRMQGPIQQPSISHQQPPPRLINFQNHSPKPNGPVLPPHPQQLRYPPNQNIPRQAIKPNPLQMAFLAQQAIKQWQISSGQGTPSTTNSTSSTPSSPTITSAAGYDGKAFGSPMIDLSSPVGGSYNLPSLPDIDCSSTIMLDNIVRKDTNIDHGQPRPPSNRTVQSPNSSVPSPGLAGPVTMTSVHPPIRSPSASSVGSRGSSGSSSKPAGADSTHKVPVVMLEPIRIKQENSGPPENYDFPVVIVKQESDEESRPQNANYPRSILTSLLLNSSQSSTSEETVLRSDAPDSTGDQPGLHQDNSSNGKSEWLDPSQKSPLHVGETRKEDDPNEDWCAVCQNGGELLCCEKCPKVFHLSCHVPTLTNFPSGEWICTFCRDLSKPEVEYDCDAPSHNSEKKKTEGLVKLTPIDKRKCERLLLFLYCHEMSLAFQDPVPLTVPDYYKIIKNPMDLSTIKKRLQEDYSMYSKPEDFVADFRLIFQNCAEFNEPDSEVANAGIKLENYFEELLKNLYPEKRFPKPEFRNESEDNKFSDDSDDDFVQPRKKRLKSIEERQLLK

Chain of Tyrosine-protein kinase ABL1 (Homo sapiens) (P00519 whole entry): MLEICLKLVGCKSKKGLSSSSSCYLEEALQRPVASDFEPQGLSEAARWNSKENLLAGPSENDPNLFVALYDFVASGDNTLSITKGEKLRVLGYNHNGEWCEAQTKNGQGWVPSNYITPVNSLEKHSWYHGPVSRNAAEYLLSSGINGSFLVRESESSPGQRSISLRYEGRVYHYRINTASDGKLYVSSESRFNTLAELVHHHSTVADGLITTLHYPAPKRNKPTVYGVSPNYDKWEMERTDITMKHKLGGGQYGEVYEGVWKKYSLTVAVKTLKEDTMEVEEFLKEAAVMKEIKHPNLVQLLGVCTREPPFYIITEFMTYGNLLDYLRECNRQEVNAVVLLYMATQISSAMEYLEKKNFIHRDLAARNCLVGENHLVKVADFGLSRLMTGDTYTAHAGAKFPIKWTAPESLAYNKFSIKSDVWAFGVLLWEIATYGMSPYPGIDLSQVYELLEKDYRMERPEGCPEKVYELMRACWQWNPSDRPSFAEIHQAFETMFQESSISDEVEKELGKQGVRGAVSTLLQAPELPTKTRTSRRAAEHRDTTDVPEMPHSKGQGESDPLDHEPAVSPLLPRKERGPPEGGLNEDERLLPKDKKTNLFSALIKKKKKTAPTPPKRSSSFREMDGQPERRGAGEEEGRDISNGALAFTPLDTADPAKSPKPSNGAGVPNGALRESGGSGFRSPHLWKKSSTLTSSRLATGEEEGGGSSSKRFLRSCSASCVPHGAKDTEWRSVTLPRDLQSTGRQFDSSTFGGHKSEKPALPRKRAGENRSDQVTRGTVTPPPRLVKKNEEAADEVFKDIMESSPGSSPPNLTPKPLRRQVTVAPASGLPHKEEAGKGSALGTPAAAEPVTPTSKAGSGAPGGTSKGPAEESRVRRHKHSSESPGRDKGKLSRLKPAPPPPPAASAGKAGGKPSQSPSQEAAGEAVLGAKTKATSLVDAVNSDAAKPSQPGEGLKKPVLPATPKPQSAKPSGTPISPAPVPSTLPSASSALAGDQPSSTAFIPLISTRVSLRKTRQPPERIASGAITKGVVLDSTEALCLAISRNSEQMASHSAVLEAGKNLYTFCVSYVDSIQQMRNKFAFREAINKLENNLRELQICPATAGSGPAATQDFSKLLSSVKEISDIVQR
Chain of Casein kinase I isoform delta (Homo sapiens) (P48730 whole entry, looked up, canonical isoform): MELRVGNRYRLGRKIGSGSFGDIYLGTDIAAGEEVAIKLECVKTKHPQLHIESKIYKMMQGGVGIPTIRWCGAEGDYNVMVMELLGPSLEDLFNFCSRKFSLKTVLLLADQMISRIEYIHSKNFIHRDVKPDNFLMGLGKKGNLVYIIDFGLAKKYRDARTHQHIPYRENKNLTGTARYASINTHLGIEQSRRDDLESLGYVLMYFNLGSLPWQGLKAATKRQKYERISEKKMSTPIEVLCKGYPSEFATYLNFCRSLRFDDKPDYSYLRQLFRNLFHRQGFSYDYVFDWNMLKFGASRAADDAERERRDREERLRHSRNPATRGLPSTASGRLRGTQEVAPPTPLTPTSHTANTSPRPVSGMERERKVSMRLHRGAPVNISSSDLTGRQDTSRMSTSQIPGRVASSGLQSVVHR

Compound | ΔTm [1] [°C] | ΔTm [2] [°C] | ΔTm [3] [°C] | ΔTm [4] [°C] | ΔTm [5] [°C] | ΔTm [6] [°C] | ΔTm [7] [°C] | ΔTm [8] [°C]
CC(=O)O[C@]1(C(C)=O)CC[C@H]2[C@@H]3C=C(Cl)C4=CC(=O)[C@@H]5C[C@@H]5[C@]4(C)[C@H]3CC[C@@]21C | 0.36 | -1.71 | 0.15 | 0.16 | -0.72 | -0.22 | -1.49 | -1.08
C[C@@H]1CN(c2nccc(Nc3ccc4c(c3)n(CCC(C)(C)O)c(=O)n4C)n2)C[C@H](C)C1(F)F | 1.46 | -1.76 | 3.21 | -0.23 | -0.32 | -7.23 | -2.03 | -1.14
COc1cccc(Nc2c(C(N)=O)cnc3c(C)cc(S(=O)(=O)c4cccc(C(=O)N(C)C)c4)cc23)c1 | 0.62 | -2.14 | 0.36 | -0.04 | 0.04 | 0.14 | -0.98 | -0.26
Cn1ncc2c(-c3c(-c4ccc(F)cn4)nn4c3COC(C)(C)C4)ccnc21 | 0.22 | 0.28 | -0.29 | 1.41 | -0.58 | 0.32 | -1.67 | -1.33
Cc1cc(-c2ccc3nc(C4CCOCC4)n(CCOC(F)(F)F)c3c2)cn(C)c1=O | 0.26 | 10.3 | 0.15 | 0.13 | -0.07 | -0.47 | -0.36 | -0.3
N[C@@H](CC(=O)N1CCN(C(c2ccc(F)cc2)c2ccc(F)cc2)CC1)C(=O)N1Cc2ccccc2C1 | -0.03 | 0.11 | -3.61 | -0.26 | 0 | 0 | 0 | -6.21
COC[C@H](NC(=O)c1ccn(S(C)(=O)=O)c1)C(=O)Nc1nc(-c2cccc(-c3ccn(C)n3)c2)cs1 | 0.67 | -0.81 | 0.17 | 0.35 | -3.25 | 0.35 | -2.2 | -1.12
CCN(CCN(C)C)C(=O)CNCc1cc(C(N)=O)ccn1 | 0.33 | -1.29 | 0.23 | -0.08 | 0.25 | -0.01 | -1.34 | -0.57
O=C(NCc1ncccc1F)c1coc(CCNCCc2nc3ccccc3[nH]2)n1 | 0.46 | -3.66 | -0.13 | -0.23 | -0.87 | -0.05 | -2.57 | -0.59
CC(C)[C@@H]1NC(=O)[C@H](Cc2ccc(O)cc2)NC(=O)[C@@H](CC(=O)O)NC(=O)S[C@@H](C(=O)O)NC(=O)[C@H]([C@H](C)O)NC(=O)[C@H](Cc2ccc(O)cc2)NC(=O)[C@H](Cc2c[nH]c3ccccc23)NC(=O)[C@H](CCCNC(=N)N)NC(=O)[C@H](Cc2c[nH]c3ccccc23)NC(=O)[C@H](C)NC(=O)[C@H](CO)NC(=O)[C@H](CCCNC(=N)N)NC(=O)[C@H]([C@H](C)O)NC(=O)[C@H](CC(N)=O)NC(=O)[C@H](Cc2ccc(O)cc2)NC1=O | 0.39 | -2.6 | 0.11 | -0.3 | -0.36 | 0.08 | -2.45 | -0.7
c1cncc(-c2cnn[nH]2)c1 | 0.48 | -1.91 | -0.01 | -0.01 | -0.3 | 0.24 | -1.49 | -0.2
COc1ccc(C(=O)N[C@H](C(=O)N2CCC[C@H]2C(=O)N[C@H](C(=O)C(F)(F)F)C(C)C)C(C)C)cc1 | 0.01 | 0.28 | 0.69 | -0.09 | -0.75 | 0.2 | -1.47 | 1.59
N#C[C@@H]1C[C@@H]2C[C@@H]2N1C(=O)[C@@H](N)C12CC3CC(CC(O)(C3)C1)C2 | 0.22 | 0.38 | 0.24 | -0.14 | -0.19 | 0.33 | -2.27 | 1.46
CNc1cc(-c2cccc(Cl)c2Cl)nc(N)n1 | 0.38 | -2.61 | 0.11 | -0.27 | -0.04 | 0.22 | -2.02 | 0.28
Nc1ccccc1NC(=O)c1ccc(CNc2nccc(-c3cccnc3)n2)cc1 | 1.28 | -1.59 | 0.7 | 2.88 | 0.76 | 0.18 | 5.93 | -0.03
Cc1ccc2[nH]c(-n3nc(C)c(Cc4ccccc4)c3O)nc2c1 | 0.97 | -3.32 | 0.2 | 0.73 | 0.42 | 0.56 | -1.88 | -0.69
